Assay in all cases: DAPPL (digital affinity profiling via proximity ligation, sequencing); 10 mM Tris-HCl pH 7.5, 50 mM NaCl, 1 mM DTT, 4% glycerol, room temperature, 30 min; GST-TFs on glutathione beads, 16-mer random dsDNA library, 0.1% formaldehyde crosslink after washing; high values mean tight binding
Holding throughout (settings): protein: recombinant; tags: N-terminal GST; dsDNA, one strand shown

The target in experiment [1] is T1, ELK4 (Homo sapiens, UniProt P28324-2 1-405).
T1 sequence: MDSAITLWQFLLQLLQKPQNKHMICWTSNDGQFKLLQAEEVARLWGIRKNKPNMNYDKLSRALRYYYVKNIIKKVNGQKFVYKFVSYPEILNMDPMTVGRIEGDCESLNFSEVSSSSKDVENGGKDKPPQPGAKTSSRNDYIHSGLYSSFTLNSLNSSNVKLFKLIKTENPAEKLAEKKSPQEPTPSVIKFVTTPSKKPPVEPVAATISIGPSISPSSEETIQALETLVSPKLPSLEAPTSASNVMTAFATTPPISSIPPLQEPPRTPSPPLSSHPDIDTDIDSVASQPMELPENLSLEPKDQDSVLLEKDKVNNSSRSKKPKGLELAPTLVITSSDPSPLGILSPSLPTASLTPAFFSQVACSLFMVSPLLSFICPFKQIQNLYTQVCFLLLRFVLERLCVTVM
An outline of the steps: (§1)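 Sequencing on an Illumina NextSeq500 followed washing, crosslinking with 0.1% formaldehyde, proximity ligation (BsaI/T4 ligase, 1 h, 37 °C) and PCR amplification of pools that had been incubated for 30 min at room temperature with 200 nmole of a random double-stranded 16-mer DNA library in Tris/NaCl/DTT/glycerol buffer. Each pool held DNA-barcoded human transcription factors, expressed in yeast as GST fusions and captured on glutathione beads, plus a tag-only sample. Binding signal is a hexamer's read frequency for a factor divided by its frequency in the tag-only sample.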

For experiment [2], the target named is T2, ELF3 (Homo sapiens, UniProt P78545 1-371).
T2 sequence: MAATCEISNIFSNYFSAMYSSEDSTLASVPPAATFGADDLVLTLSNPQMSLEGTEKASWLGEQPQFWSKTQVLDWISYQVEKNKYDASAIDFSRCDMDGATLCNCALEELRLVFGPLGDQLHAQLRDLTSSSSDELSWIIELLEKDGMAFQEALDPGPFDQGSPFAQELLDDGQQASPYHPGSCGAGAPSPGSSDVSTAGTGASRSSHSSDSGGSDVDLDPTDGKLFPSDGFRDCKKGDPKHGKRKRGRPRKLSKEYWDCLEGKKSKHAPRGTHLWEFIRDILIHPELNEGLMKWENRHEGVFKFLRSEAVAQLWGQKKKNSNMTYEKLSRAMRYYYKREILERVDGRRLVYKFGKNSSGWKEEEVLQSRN
In short, it runs like this:
as §1

In experiment [3] the target is ETV1 (Homo sapiens, UniProt P50549 1-477). In short, it runs like this: as §1
Experiment [4] concerns the target T3, ERF (Homo sapiens, UniProt P50548 1-548).
T3 sequence: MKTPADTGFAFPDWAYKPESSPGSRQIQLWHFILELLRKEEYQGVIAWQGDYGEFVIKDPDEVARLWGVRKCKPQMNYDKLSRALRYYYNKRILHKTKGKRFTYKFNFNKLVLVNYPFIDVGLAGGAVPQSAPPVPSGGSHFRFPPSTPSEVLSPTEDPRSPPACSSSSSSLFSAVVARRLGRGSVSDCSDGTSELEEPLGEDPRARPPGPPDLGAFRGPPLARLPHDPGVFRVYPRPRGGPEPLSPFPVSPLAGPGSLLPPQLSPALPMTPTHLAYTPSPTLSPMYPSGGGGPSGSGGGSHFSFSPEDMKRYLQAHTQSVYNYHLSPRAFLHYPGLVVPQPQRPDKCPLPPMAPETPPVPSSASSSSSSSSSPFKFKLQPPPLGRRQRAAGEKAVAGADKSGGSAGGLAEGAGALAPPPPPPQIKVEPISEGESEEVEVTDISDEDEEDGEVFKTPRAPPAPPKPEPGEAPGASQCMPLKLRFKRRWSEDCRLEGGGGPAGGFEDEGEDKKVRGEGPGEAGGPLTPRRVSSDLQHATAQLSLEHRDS
In short, it runs like this: as §1

The target of experiment [5] is T4, ETV3L (Homo sapiens, UniProt Q6ZN32 1-361).
T4 sequence: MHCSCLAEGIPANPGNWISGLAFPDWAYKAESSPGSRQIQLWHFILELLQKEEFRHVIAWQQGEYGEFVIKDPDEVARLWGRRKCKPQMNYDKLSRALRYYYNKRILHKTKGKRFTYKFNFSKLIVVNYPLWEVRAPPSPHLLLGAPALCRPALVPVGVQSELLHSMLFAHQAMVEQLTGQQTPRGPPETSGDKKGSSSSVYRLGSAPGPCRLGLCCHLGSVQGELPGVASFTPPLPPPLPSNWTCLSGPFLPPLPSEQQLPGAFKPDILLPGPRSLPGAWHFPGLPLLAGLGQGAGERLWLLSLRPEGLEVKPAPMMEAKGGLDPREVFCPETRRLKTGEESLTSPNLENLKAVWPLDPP
In short, it runs like this:
as §1

In experiment [6] the target is T5, ETS2 (Homo sapiens, UniProt P15036 1-469).
T5 sequence: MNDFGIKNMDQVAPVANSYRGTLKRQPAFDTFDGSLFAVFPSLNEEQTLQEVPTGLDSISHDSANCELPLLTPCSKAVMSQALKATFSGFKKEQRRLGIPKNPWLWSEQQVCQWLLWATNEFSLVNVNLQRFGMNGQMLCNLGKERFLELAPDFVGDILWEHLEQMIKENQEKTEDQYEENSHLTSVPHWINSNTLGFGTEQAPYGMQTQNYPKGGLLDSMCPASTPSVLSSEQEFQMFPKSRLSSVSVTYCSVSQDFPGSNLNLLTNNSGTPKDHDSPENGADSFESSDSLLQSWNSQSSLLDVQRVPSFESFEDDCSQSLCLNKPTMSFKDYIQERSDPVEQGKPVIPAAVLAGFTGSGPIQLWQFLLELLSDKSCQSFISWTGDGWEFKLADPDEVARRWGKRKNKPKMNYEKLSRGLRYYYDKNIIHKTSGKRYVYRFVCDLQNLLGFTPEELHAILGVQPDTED
An outline of the steps: as §1

Experiment [7] addresses T6, SPDEF (Homo sapiens, UniProt O95238 1-335).
T6 sequence: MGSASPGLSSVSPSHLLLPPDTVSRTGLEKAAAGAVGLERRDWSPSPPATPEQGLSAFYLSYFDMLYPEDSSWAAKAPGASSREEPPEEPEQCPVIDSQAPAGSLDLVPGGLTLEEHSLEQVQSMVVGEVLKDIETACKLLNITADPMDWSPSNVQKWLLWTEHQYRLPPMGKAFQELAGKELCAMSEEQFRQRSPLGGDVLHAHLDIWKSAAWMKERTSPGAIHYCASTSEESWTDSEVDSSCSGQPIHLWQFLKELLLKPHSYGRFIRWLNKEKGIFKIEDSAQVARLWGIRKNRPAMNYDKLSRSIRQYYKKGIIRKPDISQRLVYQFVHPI
An outline of the steps: as §1

For experiment [8], the target named is T7, ETV7 (Homo sapiens, UniProt Q9Y603 1-341).
T7 sequence: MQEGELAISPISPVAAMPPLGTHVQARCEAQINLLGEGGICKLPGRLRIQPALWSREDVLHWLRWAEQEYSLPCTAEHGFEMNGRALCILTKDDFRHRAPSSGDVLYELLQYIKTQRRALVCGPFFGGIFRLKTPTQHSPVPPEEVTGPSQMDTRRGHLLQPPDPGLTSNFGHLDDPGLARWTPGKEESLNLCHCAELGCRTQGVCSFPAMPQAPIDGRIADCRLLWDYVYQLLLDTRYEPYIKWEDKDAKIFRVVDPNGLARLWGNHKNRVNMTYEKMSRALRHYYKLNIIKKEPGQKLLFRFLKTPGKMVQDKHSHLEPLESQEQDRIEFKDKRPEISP
In short, it runs like this: as §1

The target of experiment [9] is T8, ETV3 (Homo sapiens, UniProt P41162-2 1-143).
T8 sequence: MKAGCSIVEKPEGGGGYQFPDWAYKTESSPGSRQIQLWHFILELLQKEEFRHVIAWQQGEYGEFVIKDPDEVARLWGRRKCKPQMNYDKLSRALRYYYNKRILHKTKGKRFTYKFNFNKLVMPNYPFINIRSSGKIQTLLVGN
An outline of the steps: as §1

The target of experiment [10] is ETV6 (Homo sapiens, UniProt P41212 1-452). In short, it runs like this:
as §1

Sequence of ETV6 (P41212 whole entry): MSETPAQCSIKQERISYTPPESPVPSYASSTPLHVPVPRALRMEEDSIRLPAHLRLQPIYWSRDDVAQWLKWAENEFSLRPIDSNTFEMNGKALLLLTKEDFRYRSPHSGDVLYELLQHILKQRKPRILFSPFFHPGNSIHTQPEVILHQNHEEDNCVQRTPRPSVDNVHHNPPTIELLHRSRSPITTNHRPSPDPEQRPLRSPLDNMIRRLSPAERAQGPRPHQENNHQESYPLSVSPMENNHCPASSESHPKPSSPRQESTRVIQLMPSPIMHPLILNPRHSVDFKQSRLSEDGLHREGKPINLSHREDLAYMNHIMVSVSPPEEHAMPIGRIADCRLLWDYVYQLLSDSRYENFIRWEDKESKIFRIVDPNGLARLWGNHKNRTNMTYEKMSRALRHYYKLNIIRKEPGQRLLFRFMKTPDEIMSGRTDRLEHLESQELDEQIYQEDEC
Sequence of ETV1 (P50549 whole entry): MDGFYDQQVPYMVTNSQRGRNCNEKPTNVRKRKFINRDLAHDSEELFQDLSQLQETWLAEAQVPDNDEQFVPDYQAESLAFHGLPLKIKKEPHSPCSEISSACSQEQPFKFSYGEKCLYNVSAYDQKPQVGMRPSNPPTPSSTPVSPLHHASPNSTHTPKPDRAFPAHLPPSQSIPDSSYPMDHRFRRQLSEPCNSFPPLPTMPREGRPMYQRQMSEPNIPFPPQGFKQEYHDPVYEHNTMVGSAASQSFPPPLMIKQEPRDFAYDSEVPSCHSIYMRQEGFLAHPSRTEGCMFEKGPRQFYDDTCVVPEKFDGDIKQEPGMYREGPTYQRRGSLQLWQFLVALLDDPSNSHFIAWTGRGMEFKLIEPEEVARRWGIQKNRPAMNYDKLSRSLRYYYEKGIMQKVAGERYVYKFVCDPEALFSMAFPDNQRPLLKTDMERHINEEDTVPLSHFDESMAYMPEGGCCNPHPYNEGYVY

On to TGATTA, for which the binding signal is 1.16 fold enrichment (6-mer frequency, TF over GST control) in experiment [1]; 1.18 fold enrichment (6-mer frequency, TF over GST control) in [2]; 1.09 fold enrichment (6-mer frequency, TF over GST control) in [3]; 1.16 fold enrichment (6-mer frequency, TF over GST control) in experiment [4]; 1.07 fold enrichment (6-mer frequency, TF over GST control) in experiment [5]; 1.03 fold enrichment (6-mer frequency, TF over GST control) in experiment [6]. Moreover, the binding signal is 1.01 fold enrichment (6-mer frequency, TF over GST control) in experiment [7]; 1.05 fold enrichment (6-mer frequency, TF over GST control) in [8]; 1.08 fold enrichment (6-mer frequency, TF over GST control) in [9]; 1.06 fold enrichment (6-mer frequency, TF over GST control) in experiment [10].

For the origin of these results see article PMC7862700, “An all-to-all approach to the identification of sequence-specific readers for epigenetic DNA modifications on cytosine”.
